Compounds without any hit were thinned out: in the full panel of roughly 83,000, 20% have a hit.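 Treatment: one concentration, 48 hours, 96-well format. Scoring: percent growth, with anything below 10 considered active.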 A number with no mark means an inactive call. The source made the active and inactive calls.
Tests used:
Experiment in all cases: NCI-60 one-dose screen, 48 h (100 = growth as untreated, 0 = no growth, -100 = all killed)
Details in all cases: 10 µM unless noted
HCT-15 colon = test system: HCT-15 colon
HT29 colon = test system: HT29 colon
SNB-75 CNS = test system: SNB-75 CNS
SNB-19 CNS = test system: SNB-19 CNS
U251 CNS = test system: U251 CNS
PC-3 prostate = test system: PC-3 prostate
SK-MEL-5 melanoma = test system: SK-MEL-5 melanoma
UACC-62 melanoma = test system: UACC-62 melanoma
LOX IMVI melanoma = test system: LOX IMVI melanoma
SK-MEL-28 melanoma = test system: SK-MEL-28 melanoma

| Compound | growth (HCT-15 colon) | growth (HT29 colon) | growth (SNB-75 CNS) | growth (SNB-19 CNS) | growth (U251 CNS) | growth (PC-3 prostate) | growth (SK-MEL-5 melanoma) | growth (UACC-62 melanoma) | growth (LOX IMVI melanoma) | growth (SK-MEL-28 melanoma) |
| --- | --- | --- | --- | --- | --- | --- | --- | --- | --- | --- |
| COc1cccc(NC(=O)Nc2ccc(Oc3ncnc4[nH]c(C)c(C)c34)cc2)c1 | 87.9% | 75.4% | 87.2% | 89.7% | 76.9% | 80.8% | 88% | 74.2% | -54.9% (active) | 103% |
| N#Cc1ccc(N2Cc3cc(Cl)ccc3OC3=C2C(=O)N(Cc2ccccc2)C3=O)cc1 | -44.9% (active) | -47.3% (active) | 29.9% | 69.1% | -31.7% (active) | 21.9% | -31.5% (active) | -35.5% (active) | -91.6% (active) | -44.4% (active) |
| CC(C)NS(=O)(=O)c1cccc(-c2ccc3c(=O)n(CCCN)c4c(c3c2)C(=O)c2ccccc2-4)c1 | 102% | 89.6% | 82.3% | 111% | 104% | 102% | 98.8% | 108% | 94.4% | 110% |
| CCCCCOC(=O)c1ccccc1O | 97.4% | 96.5% | 83.1% | 106% | 101% | 86.9% | 103% | 97.9% | 104% | 110% |
| Sc1cccc2cccnc12 | 30.1% | 15.8% | 52.8% | 42.7% | 23.2% | 43.7% | -10.9% (active) | -3.89% (active) | 7.92% (active) | 36.3% |
| Cc1c(C(=O)Nc2nc3ccccc3[nH]2)cnn1-c1ccccn1 | 104% | 66% | 104% | 101% | 97.4% | 93.1% | 99.9% | 107% | 104% | 112% |
| C=C(C)[C@@H]1CC[C@]2(C(=O)OCCOCCOCC[P+](c3ccccc3)(c3ccccc3)c3ccccc3)CC[C@]3(C)[C@H](CC[C@@H]4[C@@]5(C)CC[C@H](OC(C)=O)C(C)(C)[C@@H]5CC[C@]43C)[C@@H]12 | -81.3% (active) | -88.5% (active) | -87.2% (active) | -93.6% (active) | -95.4% (active) | -90.2% (active) | -98.5% (active) | -86.5% (active) | -93.2% (active) | -86.7% (active) |
| O=C1CS/C(=N/c2nnc(-c3ccc(O)cc3)s2)N1 | 101% | 103% | 111% | 108% | 101% | 99.5% | 102% | 108% | 92.2% | 110% |
| COc1cc(NC(=O)c2cc(O)c(C/C=C(\C)CCC=C(C)C)c(O)c2)cc2c1O[C@]1(C)CC[C@@H](O)C(C)(C)[C@H]1C2 | 10.4% | 2.06% (active) | 0.372% (active) | 8.74% (active) | 0.579% (active) | 13.1% | -68.2% (active) | -4.89% (active) | -65.8% (active) | 8.85% (active) |
| COc1cc(C(=O)Nc2cc(O)c(C/C=C(\C)CCC=C(C)C)c(O)c2)cc2c1O[C@]1(C)CC[C@@H](O)C(C)(C)[C@H]1C2 | 1.55% (active) | -25.5% (active) | 20.2% | 32.2% | 6.63% (active) | 18.1% | -39.6% (active) | 0.641% (active) | -33.8% (active) | 25.8% |
| O=C(CCc1nnc2sc(OCc3ccccc3)nn12)c1nc2ccc([N+](=O)[O-])cc2[nH]1 | 108% | 107% | 103% | 108% | 99.8% | 94.4% | 110% | 96.6% | 91.3% | 115% |
| N#Cc1c(-c2ccc(F)cc2)nc(N=Nc2c(O)[nH]c3ccc(Cl)cc23)nc1N1CCOCC1 | 71.7% | 37.9% | -6.94% (active) | 39.8% | 15.8% | 61% | 29.6% | 35.1% | 24.5% | 46.8% |
| COCCOC(=O)COc1ccc(OC)cc1 | 98.1% | 114% | 91.8% | 97.4% | 102% | 96.8% | 93.8% | 96.2% | 102% | 109% |
| CCCCCCCCCCCCCC1=NCC[N+]1(CCO)Cc1ccccc1 (stereo not given) | -89.4% (active) | -89.3% (active) | 66% | -82.1% (active) | -88.7% (active) | -88.4% (active) | -73.6% (active) | -87.4% (active) | -92% (active) | -90.7% (active) |
| N#Cc1ccc(C2C3=C(CCCC3=O)OC3=C2C(=O)c2ccccc2C3=O)cc1 (stereo not given) | 74.5% | 97.1% | 62.6% | 105% | 70% | 72.6% | 61.1% | 35.1% | 9.4% (active) | 112% |
| Clc1ccc2c(NCCCNC3CCCCC3)ccnc2c1 | 84.8% | 48.1% | 89.8% | 110% | 93.8% | 87.3% | 99.9% | 111% | 96.7% | 116% |
| CC1=C/C(=N\N=C2/C=C(C)CC(C)(C)C2)CC(C)(C)C1 | 106% | 91.8% | 94.9% | 102% | 96% | 94.8% | 99% | 93.8% | 100% | 116% |
| O=C1c2ccccc2C(=O)c2c1oc1c2c(=O)[nH]c2ccc(Cl)cc21 | -31.1% (active) | 66.4% | -9.01% (active) | 7.11% (active) | -77.5% (active) | -33.3% (active) | 12.3% | 75.1% | 11.1% | -11.8% (active) |
| COc1ccc2cc(/C=C3\N=C(c4cc(OC)c(OC)c(OC)c4)OC3=O)c(OC)nc2c1 | 99.4% | 98.8% | 98.3% | 94.6% | 92.8% | 93.6% | 103% | 89.7% | 102% | 110% |
| COC(=O)/C=C1\SC(=Nc2ccc(C(F)(F)F)cc2)N(CCc2c[nH]c3ccccc23)C1=O | -71.4% (active) | -34.1% (active) | 59.2% | -51.7% (active) | -87.8% (active) | -61.1% (active) | -88.8% (active) | -62.5% (active) | -97% (active) | -58.9% (active) |
| Cn1c2c(c3ccc(-c4ccn[nH]4)cc3c1=O)C(=O)c1ccccc1-2 | 15.7% | 18.9% | 71% | 27.4% | 13.5% | 63.2% | 21.1% | 47.9% | 0.163% (active) | 88.6% |
| CCSc1nc(Cl)c(C#N)c(-c2ccc(F)cc2)n1 | 88.1% | 92.6% | 80.3% | 92.7% | 91.6% | 98.9% | 97.1% | 93.4% | 87.1% | 101% |
| COc1ccc(-c2nc(C#N)c(NCC(c3ccco3)N3CCCC3)o2)cc1 (stereo not given) | 30.9% | 10.7% | 40.6% | 51.9% | 35.7% | 37% | 24.6% | 47.2% | 41.4% | 61.7% |
| Cc1nc2sc(C(=O)Nc3ccccc3)c(N)c2cc1C(C)O (stereo not given) | 27.8% | 1.95% (active) | 30.9% | 24.3% | 21.7% | 21.5% | 26.5% | 29.5% | 47.5% | 55.8% |
| N#CC1C(c2ccc(Cl)cc2)=Nc2c(c(-c3ccccc3)nn2-c2ccccc2)C12C(=O)Nc1ccc(Cl)cc12 (stereo not given) | 20.5% | 22.5% | 45.8% | 24.1% | 18.6% | 11.8% | 46.5% | 48.2% | 43.9% | 52% |
| COc1cc(/C=C/CO)cc(OC)c1O[C@@H]1O[C@H](CO)[C@@H](O)[C@H](O)[C@H]1O | 101% | 100% | 94.9% | 97.2% | 96.1% | 95.1% | 98.9% | 100% | 96.1% | 105% |
| O=CN1N=C(c2ccc(Cl)cc2)CC1c1cccc(Nc2ccnc3cc(C(F)(F)F)ccc23)c1 (stereo not given) | 71.2% | 58.5% | 74.9% | 70.6% | 64.1% | 48.9% | 1.24% (active) | 63.7% | 51.5% | 90.8% |
